Measurements: PubChem BioAssay AID2284350 (EPA ToxCast)
Inconclusive results are not listed. Activity calls are given as the source filed them. How the source made its calls: active means hit-call score of the fitted dose curve at least 0.9, where 1 is the maximum; inconclusive means response in the unintended direction; inactive means score below 0.9.

These molecules were tested on zebrafish Peroxisome Proliferator-activated Receptor alpha (PPARa), gene 563298 (assay: ATG_zfPPARa_EcoTox2: Attagene TRANS-FACTORIAL EcoTox-2 HepG2 Assay for zebrafish Peroxisome Proliferator-activated Receptor alpha (PPARa)).
Method: ATG_EcoTox2 is a cell-based, multiplexed assay created by modifying the existing Attagene TRANS-FACTORIAL system to include a panel of nuclear receptors from some or all the following species: human (Homo sapiens), african clawed frog (Xenopus laevis), rainbow trout (Oncorhynchus mykiss), japanese medaka (Oryzias latipes), and zebrafish (Danio rerio). The ECOTOX2-FACTORIAL format uses HepG2, a human liver cell line, with measurements taken at 24 hours after chemical dosing in a 24-well plate. ATG_zfPPARa_EcoTox2 is one of 29 assay components calculated in the ATG_EcoTox2 assay. It is designed to make measurements of mRNA induction, a form of inducible reporter, as detected with fluorescence intensity signals by Reverse transcription polymerase chain reaction (RT-PCR) and Capillary electrophoresis technology.The assay endpoint ATG_zfPPARa_EcoTox2 was analyzed in the positive analysis fitting direction relative to DMSO as the negative control and baseline of activity. Using a type of inducible reporter, measures of mRNA for gain-of-signal activity can be used to understand the reporter gene at the transcription factor-level as they relate to the gene PPARa. Furthermore, this assay endpoint can be referred to as a primary readout, because this assay has produced multiple assay endpoints where this one serves a reporter gene function. To generalize the intended target to other relatable targets, this assay endpoint is annotated to the nuclear receptor intended target family, where the subfamily is non-steroidal.
Human liver HepG2 cells are transiently transfected with multiple reporter transcription units (MRTUs) in 6-well plates using FuGene 6 reagent (Roche; 3 ml FuGene/1 mg DNA). The MRTU constructs are regulated by a cis-regulating element (promoter). Each RTU expresses a GAL4-UAS that regulates the transcription of a nearby target reporter gene sequence. A major difference between the CIS and TRANS system is that in CIS activities of endogenous TFs are measured, whereas the TRANS assay evaluates changes in activities of exogenous, chimeric NR-Gal4 proteins. […] At the end of 24 hour incubation, total RNA was isolated using TriZol reagent (Invitrogen). The isolated RNA is then reverse-transcribed using oligo(dT) primer and Mo-MLV reverse transcriptase (Invitrogen) with DNAse I (Ambion) treatment for 30 min. The one-tenth of the produced cDNA was amplified by PCR using Taq DNA polymerase (Invitrogen) and two reporter sequence-specific primers. The PCR products were fluorescently labeled by primer extension with 6-arboxyfluorescein (6-FAM) 5'-labeled reporter sequence-specific primer (2 min at 95 C, 20 s at 68 C and 10 min at 72 C) and these products were digested with 5U of HpaI (New England Biolabs) for 2h at 37 C. The fragments were purified using Qiaquick PCR columns (Qiagen), analyzed on an ABI 3130xL genetic analyzer (Applied Biosystems) with peak positions identified by using a set of X-rhodamine (ROX)-labeled MapMarker1000 molecular weight standards (BioVentures). The raw capillary electrophoresis data was processed using Attagraph software (Attagene).

| Structure (SMILES) | outcome | AC50 |
| --- | --- | --- |
| [Cl][Sn]([c]1ccccc1)([c]1ccccc1)[c]1ccccc1 | inactive |  |
| O=C(O)C(F)(F)C(F)(F)C(F)(F)C(F)(F)C(F)(F)C(F)(F)C(F)(F)F |  | 52.7 µM (active) |
| O=S(=O)(O)C(F)(F)C(F)(F)C(F)(F)C(F)(F)C(F)(F)C(F)(F)F | inactive |  |
| CCCCOCN(C(=O)CCl)c1c(CC)cccc1CC | inactive |  |
| O=P(Oc1ccccc1)(Oc1ccccc1)Oc1ccccc1 | inactive |  |
